Reference: the supplement of paper PMC8728848
Shown is part of a subset that was picked to be rich in the strongest signals.

Columns and labels:
Experiment in all cases: glycan array binding signal (z-score within array); higher = stronger binding
Conditions in all cases: glycan notation: IUPAC condensed, linker removed; mutation: K176L
[1] = molecular target: Fuc(a1-2)Gal(b1-4)GlcNAc(b1-3)Gal(b1-4)GlcNAc
Summary of the method: (§1)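 The binding signal is a Z-score computed within each array. Data were drawn from 3228 arrays in the Consortium for Functional Glycomics database, restricted to those with a known protein sequence. Scores were averaged over arrays of the same protein sequence at different concentrations or buffers, and over linkers, and negative values can be taken as non-binding.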

[2] = molecular target: Fuc(a1-2)Gal(b1-4)GlcNAc(b1-3)Gal(b1-4)GlcNAc(b1-3)Gal(b1-4)GlcNAc
Summary of the method: as §1

[3] = molecular target: Fuc(a1-2)[Gal(a1-3)]Gal(b1-3)GlcNAc(b1-2)Man(a1-3)[Fuc(a1-2)[Gal(a1-3)]Gal(b1-3)GlcNAc(b1-2)Man(a1-6)]Man(b1-4)GlcNAc(b1-4)GlcNAc
Summary of the method: as §1

[4] = molecular target: Fuc(a1-2)[Gal(a1-3)]Gal(b1-4)GlcNAc(b1-2)Man(a1-3)[Fuc(a1-2)[Gal(a1-3)]Gal(b1-4)GlcNAc(b1-2)Man(a1-6)]Man(b1-4)GlcNAc(b1-4)GlcNAc
Summary of the method: as §1

[5] = molecular target: Fuc(a1-2)[GalNAc(a1-3)]Gal(b1-4)GlcNAc
Summary of the method: as §1

[6] = molecular target: Fuc(a1-2)[GalNAc(a1-3)]Gal(b1-4)GlcNAc(b1-3)Gal(b1-4)GlcNAc(b1-3)Gal(b1-4)GlcNAc
Summary of the method: as §1

[7] = molecular target: Fuc(a1-3)[Gal(b1-4)]GlcNAc
Summary of the method: as §1

[8] = molecular target: Fuc(a1-3)[GalNAc(b1-4)]GlcNAc
Summary of the method: as §1

[9] = molecular target: Gal(a1-4)Gal(b1-3)GlcNAc(b1-2)Man(a1-3)[Gal(a1-4)Gal(b1-3)GlcNAc(b1-2)Man(a1-6)]Man(b1-4)GlcNAc(b1-4)GlcNAc
Summary of the method: as §1

[10] = molecular target: Gal(a1-4)Gal(b1-4)Glc
Summary of the method: as §1

[11] = molecular target: Gal(b1-3)GalNAc
Summary of the method: as §1

[12] = molecular target: Gal(b1-3)GalNAc(b1-3)Gal(a1-4)Gal(b1-4)Glc
Summary of the method: as §1

[13] = molecular target: Gal(b1-3)GlcNAc(b1-3)Gal(b1-4)GlcNAc(b1-6)[Gal(b1-3)GlcNAc(b1-3)]Gal(b1-4)Glc
Summary of the method: as §1

[14] = molecular target: Gal(b1-3)[Fuc(a1-4)]GlcNAc(b1-3)Gal(b1-4)[Fuc(a1-3)]GlcNAc
Summary of the method: as §1

[15] = molecular target: Gal(b1-3)[GlcNAc(b1-6)]GalNAc
Summary of the method: as §1

[16] = molecular target: Gal(b1-4)GalNAc(b1-3)[Fuc(a1-2)]Gal(b1-4)GlcNAc
Summary of the method: as §1

[17] = molecular target: Gal(b1-4)GlcNAc(b1-2)Man(a1-6)[Man(a1-3)]Man(b1-4)GlcNAc(b1-4)GlcNAc
Summary of the method: as §1

[18] = molecular target: Gal(b1-4)GlcNAc(b1-3)Gal(b1-4)Glc
Summary of the method: as §1

[19] = molecular target: Gal(b1-4)GlcNAc(b1-3)Gal(b1-4)GlcNAc(b1-3)Gal(b1-4)GlcNAc
Summary of the method: as §1

[20] = molecular target: Gal(b1-4)GlcNAc(b1-3)[Gal(b1-4)GlcNAc(b1-6)]GalNAc
Summary of the method: as §1

[21] = molecular target: Gal(b1-4)GlcNAc(b1-6)[Gal(b1-3)]GalNAc
Summary of the method: as §1

[22] = molecular target: Gal3S6S(b1-4)GlcNAc6S
Summary of the method: as §1

[23] = molecular target: Gal6S(b1-4)Glc
Summary of the method: as §1

[24] = molecular target: GalNAc(a1-3)GalNAc
Summary of the method: as §1

[25] = molecular target: GlcNAc(a1-4)Gal(b1-3)GlcNAc
Summary of the method: as §1

[26] = molecular target: GlcNAc(a1-4)Gal(b1-4)GlcNAc(b1-3)Gal(b1-4)GlcNAc(b1-3)Gal(b1-4)GlcNAc
Summary of the method: as §1

[27] = molecular target: GlcNAc(b1-3)Gal(b1-4)Glc
Summary of the method: as §1

[28] = molecular target: Kdn(a2-3)Gal(b1-4)[Fuc(a1-3)]GlcNAc
Summary of the method: as §1

[29] = molecular target: Man(a1-2)Man(a1-3)Man
Summary of the method: as §1

[30] = molecular target: Man(a1-2)Man(a1-6)[Man(a1-3)]Man(a1-6)[Man(a1-2)Man(a1-2)Man(a1-3)]Man(b1-4)GlcNAc(b1-4)GlcNAc
Summary of the method: as §1

B1: Gal 3 (Homo sapiens), P17931 (protein)
chain: MADNFSLHDALSGSGNPNPQGWPGAWGNQPAGAGGYPGASYPGAYPGQAPPGAYPGQAPPGAYHGAPGAYPGAPAPGVYPGPPSGPGAYPSSGQPSAPGAYPATGPYGAPAGPLIVPYNLPLPGGVVPRMLITILGTVKPNANILDFQRGNDVAFHFNPRFNENNRRVIVCNTLLDNNWGREERQSVFPFESGKPFKIQVLVEPDHFKVAVNDAHLLQYNHRVKKLNEISKLGISGDIDLTSASYTMI
Q: Which results are given for B1?
A: glycan array binding signal (z-score) [1]: 5.06; glycan array binding signal (z-score) [2]: 5.51; glycan array binding signal (z-score) [3]: 5.21; glycan array binding signal (z-score) [4]: 7.87; glycan array binding signal (z-score) [5]: 0.393; glycan array binding signal (z-score) [6]: 5.28; glycan array binding signal (z-score) [7]: -0.265; glycan array binding signal (z-score) [8]: -0.262; glycan array binding signal (z-score) [9]: -0.258; glycan array binding signal (z-score) [10]: -0.267; glycan array binding signal (z-score) [11]: -0.269; glycan array binding signal (z-score) [12]: -0.262; glycan array binding signal (z-score) [13]: 0.682; glycan array binding signal (z-score) [14]: -0.273; glycan array binding signal (z-score) [15]: -0.27; glycan array binding signal (z-score) [16]: -0.267; glycan array binding signal (z-score) [17]: -0.271; glycan array binding signal (z-score) [18]: 1.53; glycan array binding signal (z-score) [19]: 5.22; glycan array binding signal (z-score) [20]: -0.256; glycan array binding signal (z-score) [21]: -0.268; glycan array binding signal (z-score) [22]: -0.261; glycan array binding signal (z-score) [23]: -0.27; glycan array binding signal (z-score) [24]: -0.27; glycan array binding signal (z-score) [25]: -0.259; glycan array binding signal (z-score) [26]: 5.87; glycan array binding signal (z-score) [27]: -0.271; glycan array binding signal (z-score) [28]: -0.27; glycan array binding signal (z-score) [29]: -0.268; glycan array binding signal (z-score) [30]: -0.263
